Reference: PubChem BioAssay (NCI)
The panel holds about 83,000 compounds, 20% with a hit somewhere; the sample as a whole holds those more often.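 Cells were grown in 96-well plates and exposed to the test compound at a single concentration for 48 hours; results are reported as percent growth, with values below 10 considered active.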 Activity calls are given as the source filed them.

Experiments:
Test in all cases: NCI-60 one-dose screen, 48 h (100 = growth as untreated, 0 = no growth, -100 = all killed)
Details in all cases: 10 µM unless noted
T-47D breast = system: T-47D breast
BT-549 breast = system: BT-549 breast
MDA-MB-435 melanoma = system: MDA-MB-435 melanoma
SW-620 colon = system: SW-620 colon
MCF7 breast = system: MCF7 breast
HCT-116 colon = system: HCT-116 colon
HCC-2998 colon = system: HCC-2998 colon
KM12 colon = system: KM12 colon

Measured: growth

CC(C)C1=C[C@@]23CC[C@@H]4[C@](C)(CCC[C@@]4(C)C(=O)OCC#CCN4CCCC4)[C@H]2C[C@@H]1[C@H]1C(=O)OC(=O)[C@H]13
inactive: T-47D breast 73.9% | BT-549 breast 87.7% | MDA-MB-435 melanoma 102% | SW-620 colon 109% | MCF7 breast 84.7% | HCT-116 colon 88.8% | HCC-2998 colon 108% | KM12 colon 87.3%

CCOC(=O)c1cnc2cc(Cl)c(F)cc2c1Nc1cccc(NS(C)(=O)=O)c1
inactive: T-47D breast 93.5% | BT-549 breast 105% | MDA-MB-435 melanoma 104% | SW-620 colon 94.1% | MCF7 breast 92.5% | HCT-116 colon 86.5% | HCC-2998 colon 98.4% | KM12 colon 93.8%

CN1C2CCC1/C(=C\c1ccc(Cl)cc1)C1=C2[C@@H](c2ccc(Cl)cc2)C(C#N)=C(N)O1 (stereo partly drawn)
inactive: T-47D breast 81.7% | BT-549 breast 97.5% | MDA-MB-435 melanoma 91.5% | SW-620 colon 94.3% | MCF7 breast 66% | HCT-116 colon 63.7% | HCC-2998 colon 104% | KM12 colon 95%

COc1cc(OC)c(/C=C/S(=O)(=O)Cc2cnc(OC)c(N)c2)c(OC)c1
inactive: T-47D breast 15.6% | MDA-MB-435 melanoma 13.4% | SW-620 colon 22.8% | MCF7 breast 11.6% | HCC-2998 colon 17.5%
active: BT-549 breast 8.01% | HCT-116 colon 3.33% | KM12 colon 9.75%

Cc1sc2nc3[nH]/c(=C\c4ccc(Cl)cc4)c(=O)n3c(=O)c2c1C
inactive: T-47D breast 103% | BT-549 breast 105% | MDA-MB-435 melanoma 98% | SW-620 colon 102% | MCF7 breast 100% | HCT-116 colon 102% | HCC-2998 colon 107% | KM12 colon 108%

COc1ccc(-n2cc(-c3ccccc3)c3c(SCC(=O)N/N=C/c4ccc([N+](=O)[O-])cc4)ncnc32)cc1
inactive: T-47D breast 98.7% | BT-549 breast 97.8% | MDA-MB-435 melanoma 109% | SW-620 colon 103% | MCF7 breast 92.5% | HCT-116 colon 105% | HCC-2998 colon 97.7% | KM12 colon 101%

CCC(=O)OCc1cccc(OC)c1
inactive: T-47D breast 95.3% | BT-549 breast 103% | MDA-MB-435 melanoma 97.7% | SW-620 colon 108% | MCF7 breast 105% | HCT-116 colon 95.1% | HCC-2998 colon 101% | KM12 colon 108%

CCCCCCCCCCCCNC(=O)[C@H]1CSC(c2ccc(OC)c(F)c2)N1 (stereo partly drawn)
active: T-47D breast -68.9% | BT-549 breast -84.3% | MDA-MB-435 melanoma -92% | SW-620 colon -70.4% | MCF7 breast -68.1% | HCT-116 colon -88.7% | HCC-2998 colon -83.6% | KM12 colon -84.6%

COc1ccc(/C=C2\CN(C(=O)CCN3CCC(=NO)CC3)C/C(=C\c3ccc(OC)cc3)C2=O)cc1
active: MDA-MB-435 melanoma -61.4% | SW-620 colon -39.3% | MCF7 breast -0.32% | HCT-116 colon -31.8% | HCC-2998 colon -89.5% | KM12 colon -59.6%
inactive: T-47D breast 23.3% | BT-549 breast 15.2%

COc1cc(C(=O)/C=C/c2c(C)n([O-])c3ccc(C)cc3[n+]2=O)cc(OC)c1OC
inactive: T-47D breast 17.6% | BT-549 breast 76.7% | MDA-MB-435 melanoma 60.1% | MCF7 breast 29.4% | HCT-116 colon 15% | HCC-2998 colon 104% | KM12 colon 34.8%
active: SW-620 colon 0.477%

CC1=C(C)C(=O)OC([C@](C)(O)[C@]2(O)CC[C@@]3(O)[C@@H]4C[C@H]5O[C@]56CC=CC(=O)[C@]6(C)[C@H]4CC[C@]23COC(=O)c2ccc(C)o2)C1 (stereo partly drawn)
active: T-47D breast -57.1% | BT-549 breast -49.3% | MDA-MB-435 melanoma -76.9% | SW-620 colon -55.6% | MCF7 breast -66.2% | HCT-116 colon -43.5% | HCC-2998 colon -73.7% | KM12 colon -69%

COc1cc(OC)c(/C=C/C(=O)c2c(OC)cc(OC)cc2OC)c(OC)c1
inactive: T-47D breast 13% | BT-549 breast 33.4% | MCF7 breast 19.5% | HCC-2998 colon 30.3%
active: MDA-MB-435 melanoma -34.8% | SW-620 colon 8.71% | HCT-116 colon 8.7% | KM12 colon 9.29%

CC1=NNC(=O)C1C (stereo not drawn)
inactive: T-47D breast 104% | BT-549 breast 284% | MDA-MB-435 melanoma 104% | SW-620 colon 98% | MCF7 breast 104% | HCT-116 colon 84.2% | HCC-2998 colon 103% | KM12 colon 102%

CCOC(=O)c1nc(Nc2cc(C)[nH]n2)c2ccccc2n1
inactive: T-47D breast 82.3% | BT-549 breast 96.8% | MDA-MB-435 melanoma 96.8% | SW-620 colon 104% | MCF7 breast 81.5% | HCT-116 colon 76.6% | HCC-2998 colon 107% | KM12 colon 36.9%

COc1nc2c(cc1S(=O)(=O)c1ccccc1)CCc1c-2cnn1Cc1ccccc1
inactive: T-47D breast 16.3% | BT-549 breast 62.8% | MDA-MB-435 melanoma 58.9% | SW-620 colon 74.1% | MCF7 breast 15.4% | HCT-116 colon 32.5% | HCC-2998 colon 60.5% | KM12 colon 27.7%

COc1ccc(/C=C/C(=O)c2c(O)c(C)c(O)c3c2OC2=CC(O)=C(C(C)=O)C(=O)[C@]23C)cc1
active: T-47D breast -17.1% | BT-549 breast -19.9% | MDA-MB-435 melanoma -66.9% | SW-620 colon 6.73% | MCF7 breast -2.88% | HCT-116 colon -8.41% | HCC-2998 colon -30.2% | KM12 colon -4.07%

COc1cc(C#N)cc(OC)c1OCCN(CCOc1c(OC)cc(C#N)cc1OC)S(=O)(=O)c1ccc(C)cc1
inactive: T-47D breast 96.3% | BT-549 breast 107% | MDA-MB-435 melanoma 114% | SW-620 colon 99.6% | MCF7 breast 108% | HCT-116 colon 81.6% | HCC-2998 colon 94.8% | KM12 colon 108%

C=C1C(=O)O[C@H]2[C@H]1CC/C(Cn1cc(Cn3ccc4cc(Cl)ccc43)nn1)=C\CC[C@@]1(C)O[C@@H]21
inactive: BT-549 breast 22.8% | HCC-2998 colon 39.1% | KM12 colon 52%
active: T-47D breast -47.6% | MDA-MB-435 melanoma 1.14% | SW-620 colon -75.7% | MCF7 breast -77.5% | HCT-116 colon -91.5%

c1ccc2c(Nc3cccc4ccccc34)cccc2c1
inactive: T-47D breast 65.2% | BT-549 breast 62.8% | SW-620 colon 19% | MCF7 breast 43.9% | HCT-116 colon 30.3% | HCC-2998 colon 78.4% | KM12 colon 33.6%
active: MDA-MB-435 melanoma -27.7%

COc1cccc(/C=C2/C(=O)N(Cc3ccco3)SC2=S)c1OC
inactive: T-47D breast 81.2% | BT-549 breast 89.7% | MDA-MB-435 melanoma 84.6% | SW-620 colon 98.4% | MCF7 breast 47.3% | HCT-116 colon 86.4% | HCC-2998 colon 108% | KM12 colon 92.2%

Cc1ccc(SCN2CCN(c3cccc(Cl)c3)CC2)cc1
inactive: T-47D breast 86.7% | BT-549 breast 62.7% | MDA-MB-435 melanoma 89.7% | SW-620 colon 107% | MCF7 breast 85.2% | HCT-116 colon 91.6% | HCC-2998 colon 100% | KM12 colon 104%

Nc1cccc(NC(=O)C(=O)Nc2cccc(N)c2)c1
inactive: T-47D breast 105% | BT-549 breast 127% | MDA-MB-435 melanoma 102% | SW-620 colon 95.5% | MCF7 breast 100% | HCT-116 colon 80.2% | HCC-2998 colon 105% | KM12 colon 98.7%

CN1CCN(Cc2ccc(NC(=O)c3cncc(C#Cc4cncc5nccnc45)c3)cc2C(F)(F)F)CC1
inactive: T-47D breast 46.5% | BT-549 breast 82.8% | MDA-MB-435 melanoma 21.9% | SW-620 colon 26.4% | MCF7 breast 33.8% | HCT-116 colon 20.2% | HCC-2998 colon 33.6% | KM12 colon 13.9%

COc1ccc(-n2c(C)nc3c(c(C)nn3-c3ccccc3)c2=O)cc1
inactive: T-47D breast 55.9% | SW-620 colon 23.1% | MCF7 breast 11.5% | HCC-2998 colon 16.6% | KM12 colon 11.3%
active: BT-549 breast 9.9% | MDA-MB-435 melanoma 4.94% | HCT-116 colon 3.27%

O=C1C(=O)N(CCCCn2cc(CO)nn2)c2ccccc21
inactive: T-47D breast 98.7% | BT-549 breast 115% | MDA-MB-435 melanoma 98.9% | SW-620 colon 99.7% | MCF7 breast 100% | HCT-116 colon 95.5% | HCC-2998 colon 107% | KM12 colon 101%

CCN(C(=O)CN1CCN(c2cc3c(cc2F)c(=O)c(C(=O)O)cn3CC)CC1)c1nc(-c2ccccc2)cs1
inactive: T-47D breast 11.9% | SW-620 colon 13.9% | HCT-116 colon 14% | HCC-2998 colon 19.6% | KM12 colon 12.7%
active: BT-549 breast 3.3% | MDA-MB-435 melanoma -13.9% | MCF7 breast 7.6%

COc1cc(/C=N\NC(=O)CN2CCN(c3cc4c(cc3F)c(=O)c(C(=O)N/N=C/c3ccc(O)c(OC)c3)cn4C3CC3)CC2)ccc1O
active: T-47D breast -1.62% | HCC-2998 colon 7.72%
inactive: BT-549 breast 56% | MDA-MB-435 melanoma 55% | SW-620 colon 57.2% | MCF7 breast 12.5% | HCT-116 colon 53.6% | KM12 colon 20.5%

COc1cc(-c2cc(-c3nc4ccc(Cl)cc4[nH]3)[nH]n2)cc(OC)c1OC
inactive: BT-549 breast 22.4% | MDA-MB-435 melanoma 39.5% | SW-620 colon 78.7% | MCF7 breast 47% | HCT-116 colon 49.4% | HCC-2998 colon 89% | KM12 colon 47%
active: T-47D breast 0.183%

O=C(O)c1ccccc1Nc1cccc(S(F)(F)(F)(F)F)c1
inactive: T-47D breast 85.8% | BT-549 breast 106% | MDA-MB-435 melanoma 101% | SW-620 colon 94% | MCF7 breast 93.1% | HCT-116 colon 98.3% | HCC-2998 colon 108% | KM12 colon 100%

CCOC(=O)C(=Cc1ccccc1F)C(=O)OCC
inactive: T-47D breast 67.4% | BT-549 breast 87.4% | MDA-MB-435 melanoma 84.6% | SW-620 colon 107% | MCF7 breast 58.6% | HCT-116 colon 75.1% | HCC-2998 colon 110% | KM12 colon 84.7%

COc1ccc2c(c1)C(=O)/C(=C/c1cccc(OCC(=O)Nc3nc4c(s3)CCCC4)c1)O2
active: BT-549 breast -65.4% | SW-620 colon -61.6% | HCT-116 colon -25.7% | HCC-2998 colon -66.7% | KM12 colon -68.3%
inactive: T-47D breast 47.1% | MDA-MB-435 melanoma 27.3% | MCF7 breast 21.9%
